This passage reports augmentation results from PubChem BioAssay AID455 (Sanford-Burnham Center for Chemical Genomics, 2006).

About 20 (0.2%) of roughly 10,000 compounds were called active. This is one part of a sample in which actives are shown more often than they occur.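 How the source made its calls: active means a compound raising TNF-alpha-driven VCAM-1 surface staining, with its hit status upheld on visual or statistical review; inactive means the rest, including hits rejected on review.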

A short description of the assay: boosters of cytokine-driven VCAM-1 levels – cell-based, plate reader, pooled HUVEC, TNFa stimulus (AID 455).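 On augmentation: 0% = TNFa plus DMSO wells and 100% = a visually confirmed top hit.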 As to conditions: HUVEC TNFa-induced VCAM-1 immunofluorescence; active compounds read high, 100% set by best visually verified hit,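 tested at 5 µM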.
Regarding `O=C(Nc1cccc(F)c1)c1ccc2c(c1)OCO2`, the augmentation entry was “inactive”.

Turning to `O=C(OC1CCOC1=O)c1ccc2ccccc2n1` (centres undefined), the augmentation entry was “inactive”.

As to `COc1ccccc1C1/C(=C(\O)c2c(C)nc3c(C)cccn23)C(=O)C(=O)N1CCCN(C)C` (centres undefined), the augmentation result is “inactive”.

Turning to `CCCC(=O)Nc1cc(C)c(NC(=O)c2ccccn2)cn1`, the augmentation entry was “inactive”.

For the molecule `c1coc(Cn2nnnc2CN2CCN(C3CCCC3)CC2)c1`, the augmentation entry is “inactive”.

With `c1ccc2c3nnc4n(c-3nc2c1)CCCS4`, the augmentation result was “inactive”.

Regarding `Cc1cc(OCC(O)CN2CCN(CCO)CC2)ccc1C(C)C` (centres undefined), the augmentation entry is “inactive”.

As for `O=C(CSc1nnc(-c2ccccc2)o1)N1CCc2ccccc2C1`, the augmentation result is “inactive”.

On to `CCCCn1c(SCc2cccnc2)nc2c1c(=O)n(C)c(=O)n2C`, for which the augmentation entry was “inactive”.

In the case of `CCCCNC(=O)Cn1c(=O)n(C)c2ccccc21`, the augmentation result is “inactive”.

As to `Cc1ccc(S(=O)(=O)N2CCC(C(=O)NCCN3CCCCCC3)CC2)cc1`, the augmentation entry is “inactive”.

As for `COc1cc(NC(=O)CN(c2cc(C)cc(C)c2)S(=O)(=O)c2c(C)noc2C)cc(OC)c1`, the augmentation result was “inactive”.

`Cc1cc(C)n(-c2nc3sc4c(c3c3nnc(SCC(N)=O)n23)CC(C)(C)OC4)n1`: the augmentation entry is “inactive”.

As for `CCc1nnc(NC(=O)c2ccc(S(=O)(=O)NCC(C)C)cc2)s1`, the augmentation result is “inactive”.

Take `Cc1ccc(NC(=O)CSc2nnc(NC(=O)CN3CCOCC3)s2)cc1`: the augmentation result was “inactive”.

`COc1ccccc1C1CC(c2ccc(C)cc2)Nc2ncnn21` (centres undefined): the augmentation result was “inactive”.

For `Cc1ccc(NC(=O)CSc2nnc(CSc3nc(C)cc(C)n3)n2Cc2ccco2)c(C)c1`, the augmentation result was “inactive”.

With `O=C1CCCN1CCCNc1ncnc2c1[nH]c1ccc(Cl)cc12`, the augmentation entry was “inactive”.

Consider `O=C(c1ccc(S(=O)(=O)N2CCOCC2)cc1)N(c1ccc(F)cc1)C1C=CS(=O)(=O)C1` (centres undefined), for which the augmentation result is “inactive”.

`CN(Cc1ccccc1)S(=O)(=O)c1ccc(S(=O)(=O)N2CCN(CCC#N)CC2)cc1`: the augmentation entry was “inactive”.

Turning to `COc1cccc(NC(=O)CN2CCN(c3ccccc3F)CC2)c1`, the augmentation entry was “inactive”.

Turning to `CCOC(=O)C1=C(C)NC(=O)NC1c1ccc(OCCO)c(OC)c1` (centres undefined), the augmentation result is “inactive”.

Consider `CCC(=O)N1CCc2cc(S(=O)(=O)CCC(=O)Nc3ccc(C)c(F)c3)ccc21`, for which the augmentation entry is “inactive”.

Turning to `Cc1cccc(CCNC(=O)C2CCCN(S(=O)(=O)c3cnc[nH]3)C2)c1` (centres undefined), the augmentation result was “inactive”.

In the case of `COc1ccc(-c2oc3ncn(CCN4CCOCC4)c(=N)c3c2-c2ccc(OC)cc2)cc1`, the augmentation result was “inactive”.

On to `O=C(Nc1cccc2ncccc12)c1ccc2c(c1)OCCO2`, for which the augmentation was 81% (active).

For `O=C(CNC(=O)c1cccs1)NCCN1CCN(c2ccccc2F)CC1`, the augmentation result was “inactive”.

Take `CCOC(=O)C1=C(c2ccccc2)NC(=O)NC1c1ccc(N(C)C)cc1` (centres undefined): the augmentation was 63.8% (active).

`CCOc1ccccc1C(=O)Nc1nnc(CC)s1`: the augmentation result was “inactive”.

On to `CCN1C(=O)c2cccc3c(NC(=O)c4ccc5c(c4)OCCO5)ccc1c23`, for which the augmentation entry is “inactive”.

As to `O=C(CCSc1nc(-c2ccco2)cc(C(F)(F)F)n1)NCCc1ccccc1`, the augmentation entry was “inactive”.

`COc1cccc(NC(=O)N2CCN(c3cccc(C)c3C)CC2)c1`: the augmentation was 100% (active).

Turning to `O=C(NCCc1c[nH]c2ccccc12)c1cnc2n(c1=O)CCS2`, the augmentation result is “inactive”.

Turning to `CCOC(=O)N1CCN(C(=O)Cn2ncn3nc(-c4cccs4)cc3c2=O)CC1`, the augmentation result was “inactive”.
